Consider 24 compounds from PubChem BioAssay (NCATS).

Test [1] can be described thus: NS1 protein of Zika virus - qHTS assay to identify small molecule inhibitors in human HEK 293 cells (AID 1347053). Note: nearly all actives have a fitted effect of over 55% in size. An outline of the steps:
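Readout was TR-FRET using paired anti-NS1 antibodies after 24 h infection of HEK 293 cells with ZIKV MR766 (MOI = 0.5). Compound preceded virus by 1 h; reduced signal reflects lower NS1 expression.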
(Quantitative high-throughput screening tests each substance at several concentrations.)

Test [2] can be described thus: qHTS of pediatric cancer cell lines to identify multiple opportunities for drug repurposing: Primary screen for TC32 cells (AID 1347089). Note: nearly all actives have a fitted effect of over 60% in size. An outline of the steps: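 Luminescent ATP read-out (CellTiter-Glo) of metabolically active TC32 cells after 48 h exposure. Concentration-response curves came from 11-point (MIPE, 0.78 nM–46 µM) or 8-point (NPC, 0.59 nM–46 µM) primary titrations; follow-up used 11 points.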

The nature of test [3]: qHTS of pediatric cancer cell lines to identify multiple opportunities for drug repurposing: Primary screen for SJ-GBM2 cells (AID 1347091). An outline of the steps: (§1)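 Viability measured as metabolically active cells via CellTiter-Glo luminescence following 48 hours of compound exposure, 11-point dilutions in confirmatory testing. 500-1,000 cells/well plated 5 hours before dosing; controls were DMSO and 2.3 µM bortezomib.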

Test [4] can be described thus: qHTS of pediatric cancer cell lines to identify multiple opportunities for drug repurposing: Primary screen for A673 cells (AID 1347092). Note: nearly all actives have a fitted effect of over 45% in size. An outline of the steps: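 Cell viability of A673 measured by CellTiter-Glo ATP luminescence after 48 hours compound exposure. Dilution series spanned 0.78 nM to 46 µM (MIPE, 11-point) or 0.59 nM to 46 µM (NPC, 8-point); bortezomib 2.3 uM positive control.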

A short description of test [5]: qHTS of pediatric cancer cell lines to identify multiple opportunities for drug repurposing: Primary screen for SK-N-MC cells (AID 1347093). An outline of the steps:
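Metabolically active cells were quantified by ATP-dependent luminescence (CellTiter-Glo, 15 min at room temperature) following 48 h treatment. Cells had been plated at 500-1,000 per well and settled for 5 h beforehand.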

A short description of test [6]: qHTS of pediatric cancer cell lines to identify multiple opportunities for drug repurposing: Primary screen for DAOY cells (AID 1347090). Note: nearly all actives have a fitted effect of over 55% in size. An outline of the steps: as §1

Results filed as inconclusive are left out. The source made the active and inactive calls. Calls come from the whole dose curve; as a rule, active = well fitted curve in the direction sought with a large enough effect; inconclusive = small, poorly fitted or top-dose-only effect, or another doubt; inactive = no such curve, though single readings can be large; an effect the other way counts as inactive or inconclusive.
Potency is the fitted concentration of half-maximal effect.

Take `C=CCNc1c(O)cc2c(O)c1C[C@@H](C)C[C@H](OC)[C@@H](O)[C@@H](C)C=C(C)[C@H](OC(N)=O)[C@@H](OC)C=CC=C(C)C(=O)N2`: the Potency result in test [1] was “inactive”. Besides, the Potency was 1650 nM (active) in test [2], 526 nM (active) in test [3], 935 nM (active) in test [4] and 1180 nM (active) in test [5].

As to `COc1cc(C(C)C)c(Oc2cnc(NC(CO)CO)nc2N)cc1I`, the Potency result in test [1] and in test [2] was “inactive” each time. For the same compound, the Potency in test [4] was 372 nM (active); in test [5], 1050 nM (active).

With `CC(C)Oc1ccc(C(=O)N[C@H](CNC(=O)CN(C)C)Cc2ccc(-c3cn4cccc([C@H](C)O)c4n3)cc2)cc1Cl`, the Potency in test [1] is 20900 nM (active); in test [2], 370 nM (active); in test [3] it was 148 nM (active); in test [4] it was 148 nM (active); in test [5], 148 nM (active).

`CC(C)N(CC[C@H](c1ccccc1)c1cc(CO)ccc1O)C(C)C`: the Potency entry in test [1], in test [6] and in test [4] was “inactive” in each case.

`CC(=O)N1CCN(c2ccc(OCc3nn(C)c(C)c3-c3cccc4c(CCCOc5cccc6ccccc56)c(C(=O)O)n(Cc5cccnc5)c34)cc2)CC1`: the Potency entry in test [1] is “inactive”. In addition, the Potency was 118 nM (active) in test [6], 1050 nM (active) in test [3], 74.3 nM (active) in test [4] and 23.5 nM (active) in test [5].

As to `O=C(O)CCCCCC(=O)NN=C1CCCC1`, the Potency result in test [1], in test [6] and in test [4] was “inactive” each time.

For the compound `O=C(c1ccc(F)cc1)N1CCC[C@H](c2nc(-c3ccc(F)cc3)no2)C1`, the Potency entry in test [1], in test [6], in test [4] and in test [5] was “inactive” each time.

Regarding `C=CC1=C(C(=O)O)N2C(=O)[C@@H](NC(=O)C(=NO)c3csc(N)n3)[C@H]2SC1`, the Potency result in test [1], in test [6], in test [3] and in test [5] was “inactive” in each case.

For the compound `CC(C)[C@H](CO)Nc1nc(Nc2cccc(Cl)c2)c2ncn(C(C)C)c2n1`, the Potency in test [1] is 23500 nM (active); in test [6] it was 18700 nM (active); in test [3], 16600 nM (active); in test [4], 14800 nM (active); in test [5], 1320 nM (active).

For `Cc1[nH]c(C=C2C(=O)Nc3ccccc32)c(C)c1CCC(=O)O`, in test [1], the Potency result was “inactive”. For the same compound, the Potency in test [6] was 2960 nM (active); in test [3] it was 935 nM (active); in test [4], 1180 nM (active); in test [5] it was 590 nM (active).

As to `CC(=O)O[C@]1(C(C)=O)CC[C@H]2[C@@H]3C=C(C)C4=CC(=O)CC[C@]4(C)[C@@H]3CC[C@@]21C`, the Potency entry in test [1] is “inactive”. The Potency in test [6] was 7430 nM (active); in test [3], 14800 nM (active); in test [4] it was 2350 nM (active); in test [5] it was 2090 nM (active).

Take `Cn1cnc2c(F)c(Nc3ccc(Br)cc3F)c(C(=O)NOCCO)cc21`: the Potency entry in test [1], in test [6], in test [3], in test [4] and in test [5] was “inactive” throughout.

For the compound `Nc1cccc2c1C(=O)N(C1CCC(=O)NC1=O)C2=O` (stereo unspecified), the Potency result in test [1], in test [6], in test [3], in test [4] and in test [5] was “inactive” in each case.

Turning to `NC1=N[C@H]2[C@H](CS[C@H]2CCCCC(=O)O)N1`, the Potency result in test [1], in test [6], in test [3] and in test [5] was “inactive” each time.

Regarding `O=C1CSC(=O)N1C(CCc1ccncc1)COc1ccc(-c2cccc([N+](=O)[O-])c2)cc1` (stereo unspecified), the Potency result in test [1] was “inactive”. Further, the Potency in test [6] is 7430 nM (active); in test [4] it was 7430 nM (active); in test [5], 10500 nM (active).

For `O=c1ccn([C@@H]2O[C@H](CO)[C@H](O)[C@@H]2F)c(=O)[nH]1`, the Potency result in test [1] and in test [6] was “inactive” in each case. Moreover, the Potency in test [4] is 23500 nM (active); in test [5], 8330 nM (active).

Turning to `CCc1ccc(C(=O)Nc2cc(CN3CCN(C)CC3)cc(C(F)(F)F)c2)cc1C#Cc1cnc2ccnn2c1`, the Potency in test [1] is 13200 nM (active); in test [6], 23500 nM (active); in test [4], 9350 nM (active); in test [5], 1870 nM (active).

In the case of `Nc1ccn(C2CO[C@H](CO)O2)c(=O)n1` (stereo partly specified), the Potency entry in test [1], in test [6], in test [3], in test [4] and in test [5] was “inactive” in each case.

Take `Cc1ccc(-n2[nH]c(C)c(N=Nc3cccc(-c4cccc(C(=O)O)c4)c3O)c2=O)cc1C`: in test [1], the Potency result was “inactive”. The Potency is 18700 nM (active) in test [6], 13300 nM (active) in test [4] and 14800 nM (active) in test [5].

Regarding `CC(C)(C)[N+]([O-])=Cc1ccc(S(=O)(=O)O)cc1S(=O)(=O)O`, the Potency entry in test [1], in test [6], in test [3], in test [4] and in test [5] was “inactive” in each case.

With `Cc1nc(NC(=O)N2CCC[C@@H]2C(N)=O)sc1-c1ccnc(C(C)(C)C(F)(F)F)c1`, the Potency result in test [1] is “inactive”. Besides, the Potency in test [6] was 7430 nM (active); in test [3] it was 5900 nM (active); in test [4], 9350 nM (active); in test [5], 59 nM (active).

Turning to `c1cncc(CN2CCC(n3ncc4c(N5CCOCC5)nc(-c5ccc6[nH]ccc6c5)nc43)CC2)c1`, the Potency in test [1] was 14800 nM (active); in test [6], 18700 nM (active); in test [4] it was 11800 nM (active); in test [5], 7430 nM (active).

On to `CC(=O)SCC(Cc1ccccc1)C(=O)NCC(=O)OCc1ccccc1` (stereo unspecified), for which, in test [1], the Potency result is “inactive”. Further, the Potency in test [6] is 2350 nM (active); in test [3], 5900 nM (active); in test [4], 590 nM (active); in test [5], 187 nM (active).

Regarding `CC(N[C@H]1CCCC[C@H]1NC(=O)c1ccc(Cl)cc1)c1cccc2ccccc12` (stereo partly specified), in test [1], the Potency entry was “inactive”. Moreover, the Potency was 29.6 nM (active) in test [6], 743 nM (active) in test [4] and 20.9 nM (active) in test [5].
